What was measured:
[1] = biological target: Sphingosine kinase 1 (Homo sapiens) (UniProt Q9NYA1); details: at 1 µM;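 also: mean SPHK1 inhibition value reported from the GSK PKIS kinase panel screen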
[2] = biological target: T1, Sphingosine kinase 2 (Homo sapiens) (UniProt Q9NRA0); details: at 0.1 µM
T1 sequence (whole entry): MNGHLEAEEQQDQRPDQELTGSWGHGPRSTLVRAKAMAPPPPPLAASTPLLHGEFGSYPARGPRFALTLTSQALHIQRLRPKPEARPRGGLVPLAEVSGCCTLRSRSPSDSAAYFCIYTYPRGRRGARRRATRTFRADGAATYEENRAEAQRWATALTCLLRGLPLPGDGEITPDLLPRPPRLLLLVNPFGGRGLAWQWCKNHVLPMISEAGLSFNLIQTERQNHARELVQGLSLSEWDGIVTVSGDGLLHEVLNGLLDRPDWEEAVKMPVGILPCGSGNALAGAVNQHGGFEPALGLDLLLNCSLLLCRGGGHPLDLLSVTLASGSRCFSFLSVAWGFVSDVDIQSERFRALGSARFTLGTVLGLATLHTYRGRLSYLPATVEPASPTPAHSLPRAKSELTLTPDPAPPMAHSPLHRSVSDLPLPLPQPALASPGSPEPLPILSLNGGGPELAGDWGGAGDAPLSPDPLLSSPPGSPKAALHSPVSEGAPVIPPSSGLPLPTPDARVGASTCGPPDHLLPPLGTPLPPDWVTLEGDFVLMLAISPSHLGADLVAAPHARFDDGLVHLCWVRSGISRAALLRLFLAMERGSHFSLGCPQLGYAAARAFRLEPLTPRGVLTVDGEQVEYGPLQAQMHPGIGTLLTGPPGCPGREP

[3] = biological target: T1, Sphingosine kinase 2 (Homo sapiens); details: at 1 µM
[4] = biological target: Casein kinase II subunit alpha (Homo sapiens) (UniProt P68400); details: at 0.1 µM
Casein kinase II subunit alpha (Homo sapiens), sequence (P68400 whole entry, looked up): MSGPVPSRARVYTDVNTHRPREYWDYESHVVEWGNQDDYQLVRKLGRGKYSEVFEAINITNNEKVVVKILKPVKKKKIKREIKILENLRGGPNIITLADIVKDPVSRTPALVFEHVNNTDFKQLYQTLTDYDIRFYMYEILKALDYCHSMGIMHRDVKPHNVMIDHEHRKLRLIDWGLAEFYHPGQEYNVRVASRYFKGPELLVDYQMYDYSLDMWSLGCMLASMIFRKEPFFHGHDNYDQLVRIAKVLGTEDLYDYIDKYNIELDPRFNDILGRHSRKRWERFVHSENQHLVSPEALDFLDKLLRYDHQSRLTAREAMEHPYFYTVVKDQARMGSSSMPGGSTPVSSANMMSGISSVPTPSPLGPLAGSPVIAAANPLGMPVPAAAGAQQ

[5] = biological target: Casein kinase II subunit alpha (Homo sapiens) (UniProt P68400); details: at 1 µM
[6] = biological target: T2, Inhibitor of nuclear factor kappa-B kinase subunit alpha (Homo sapiens) (UniProt O15111); details: at 0.1 µM
T2 sequence (whole entry): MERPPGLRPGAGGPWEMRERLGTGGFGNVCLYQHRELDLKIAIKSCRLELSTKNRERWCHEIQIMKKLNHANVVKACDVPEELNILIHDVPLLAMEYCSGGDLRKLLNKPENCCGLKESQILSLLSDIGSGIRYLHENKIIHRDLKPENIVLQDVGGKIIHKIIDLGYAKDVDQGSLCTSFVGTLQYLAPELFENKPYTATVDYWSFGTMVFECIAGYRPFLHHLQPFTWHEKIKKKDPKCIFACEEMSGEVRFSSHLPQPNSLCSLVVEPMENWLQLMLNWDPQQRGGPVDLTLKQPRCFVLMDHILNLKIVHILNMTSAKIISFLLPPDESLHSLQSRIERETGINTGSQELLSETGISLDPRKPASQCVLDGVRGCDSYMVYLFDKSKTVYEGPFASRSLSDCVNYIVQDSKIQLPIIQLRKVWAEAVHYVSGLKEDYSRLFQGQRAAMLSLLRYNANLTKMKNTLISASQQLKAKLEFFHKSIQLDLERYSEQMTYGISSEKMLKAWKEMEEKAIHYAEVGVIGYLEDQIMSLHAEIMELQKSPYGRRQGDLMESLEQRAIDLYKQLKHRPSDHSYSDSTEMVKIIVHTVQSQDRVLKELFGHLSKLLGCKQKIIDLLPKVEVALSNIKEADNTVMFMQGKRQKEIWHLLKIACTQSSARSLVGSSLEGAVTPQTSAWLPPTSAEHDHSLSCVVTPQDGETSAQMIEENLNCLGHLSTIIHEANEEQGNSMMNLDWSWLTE

[7] = biological target: T2, Inhibitor of nuclear factor kappa-B kinase subunit alpha (Homo sapiens); details: at 1 µM
[8] = biological target: T3, Inhibitor of nuclear factor kappa-B kinase subunit beta (Homo sapiens) (UniProt O14920); details: at 0.1 µM
T3 sequence (whole entry): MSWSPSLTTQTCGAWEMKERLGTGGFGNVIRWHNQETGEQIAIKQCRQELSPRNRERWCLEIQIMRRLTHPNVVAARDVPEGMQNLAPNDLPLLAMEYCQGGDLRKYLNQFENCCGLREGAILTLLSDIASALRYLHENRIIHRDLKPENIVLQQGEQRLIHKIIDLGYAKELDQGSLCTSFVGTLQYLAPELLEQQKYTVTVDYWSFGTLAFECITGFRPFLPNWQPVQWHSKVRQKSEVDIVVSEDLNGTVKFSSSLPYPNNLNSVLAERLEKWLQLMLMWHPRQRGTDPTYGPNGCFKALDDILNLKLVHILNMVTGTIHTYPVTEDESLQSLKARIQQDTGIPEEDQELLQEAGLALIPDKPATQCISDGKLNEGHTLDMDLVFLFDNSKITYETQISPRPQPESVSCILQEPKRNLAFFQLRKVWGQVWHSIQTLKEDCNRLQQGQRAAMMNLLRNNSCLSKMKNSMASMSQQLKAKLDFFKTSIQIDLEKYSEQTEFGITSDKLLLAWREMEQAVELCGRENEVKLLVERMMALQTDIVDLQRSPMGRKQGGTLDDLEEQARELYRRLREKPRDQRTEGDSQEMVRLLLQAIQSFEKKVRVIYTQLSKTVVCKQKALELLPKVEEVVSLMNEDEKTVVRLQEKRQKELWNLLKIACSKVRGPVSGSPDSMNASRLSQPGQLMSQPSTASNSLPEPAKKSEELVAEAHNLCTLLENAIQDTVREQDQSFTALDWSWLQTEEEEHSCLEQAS

[9] = biological target: T3, Inhibitor of nuclear factor kappa-B kinase subunit beta (Homo sapiens); details: at 1 µM
[10] = biological target: T4, Inhibitor of nuclear factor kappa-B kinase subunit epsilon (Homo sapiens) (UniProt Q14164); details: at 0.1 µM
T4 sequence (whole entry): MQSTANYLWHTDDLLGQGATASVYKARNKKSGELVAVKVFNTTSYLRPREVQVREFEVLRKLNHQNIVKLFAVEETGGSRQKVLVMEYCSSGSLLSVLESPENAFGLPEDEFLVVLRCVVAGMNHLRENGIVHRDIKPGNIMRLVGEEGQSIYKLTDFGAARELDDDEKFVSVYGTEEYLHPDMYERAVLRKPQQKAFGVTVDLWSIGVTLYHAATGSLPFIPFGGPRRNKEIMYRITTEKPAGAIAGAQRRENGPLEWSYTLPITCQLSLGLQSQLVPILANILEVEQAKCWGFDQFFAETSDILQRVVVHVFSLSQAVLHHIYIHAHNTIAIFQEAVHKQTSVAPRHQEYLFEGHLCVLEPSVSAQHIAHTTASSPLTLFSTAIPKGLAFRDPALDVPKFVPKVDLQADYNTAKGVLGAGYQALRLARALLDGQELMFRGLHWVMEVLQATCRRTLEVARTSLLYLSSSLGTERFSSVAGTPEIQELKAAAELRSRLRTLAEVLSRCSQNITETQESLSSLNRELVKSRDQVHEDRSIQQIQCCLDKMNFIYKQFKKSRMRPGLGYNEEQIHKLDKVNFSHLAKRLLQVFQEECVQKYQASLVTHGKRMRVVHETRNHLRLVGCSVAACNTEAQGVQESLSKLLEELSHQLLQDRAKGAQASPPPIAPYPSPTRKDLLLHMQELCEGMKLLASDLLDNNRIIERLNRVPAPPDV

[11] = biological target: T4, Inhibitor of nuclear factor kappa-B kinase subunit epsilon (Homo sapiens); details: at 1 µM
[12] = biological target: T5, Serine/threonine-protein kinase Nek1 (Homo sapiens) (UniProt Q96PY6); details: at 0.1 µM
T5 sequence (whole entry): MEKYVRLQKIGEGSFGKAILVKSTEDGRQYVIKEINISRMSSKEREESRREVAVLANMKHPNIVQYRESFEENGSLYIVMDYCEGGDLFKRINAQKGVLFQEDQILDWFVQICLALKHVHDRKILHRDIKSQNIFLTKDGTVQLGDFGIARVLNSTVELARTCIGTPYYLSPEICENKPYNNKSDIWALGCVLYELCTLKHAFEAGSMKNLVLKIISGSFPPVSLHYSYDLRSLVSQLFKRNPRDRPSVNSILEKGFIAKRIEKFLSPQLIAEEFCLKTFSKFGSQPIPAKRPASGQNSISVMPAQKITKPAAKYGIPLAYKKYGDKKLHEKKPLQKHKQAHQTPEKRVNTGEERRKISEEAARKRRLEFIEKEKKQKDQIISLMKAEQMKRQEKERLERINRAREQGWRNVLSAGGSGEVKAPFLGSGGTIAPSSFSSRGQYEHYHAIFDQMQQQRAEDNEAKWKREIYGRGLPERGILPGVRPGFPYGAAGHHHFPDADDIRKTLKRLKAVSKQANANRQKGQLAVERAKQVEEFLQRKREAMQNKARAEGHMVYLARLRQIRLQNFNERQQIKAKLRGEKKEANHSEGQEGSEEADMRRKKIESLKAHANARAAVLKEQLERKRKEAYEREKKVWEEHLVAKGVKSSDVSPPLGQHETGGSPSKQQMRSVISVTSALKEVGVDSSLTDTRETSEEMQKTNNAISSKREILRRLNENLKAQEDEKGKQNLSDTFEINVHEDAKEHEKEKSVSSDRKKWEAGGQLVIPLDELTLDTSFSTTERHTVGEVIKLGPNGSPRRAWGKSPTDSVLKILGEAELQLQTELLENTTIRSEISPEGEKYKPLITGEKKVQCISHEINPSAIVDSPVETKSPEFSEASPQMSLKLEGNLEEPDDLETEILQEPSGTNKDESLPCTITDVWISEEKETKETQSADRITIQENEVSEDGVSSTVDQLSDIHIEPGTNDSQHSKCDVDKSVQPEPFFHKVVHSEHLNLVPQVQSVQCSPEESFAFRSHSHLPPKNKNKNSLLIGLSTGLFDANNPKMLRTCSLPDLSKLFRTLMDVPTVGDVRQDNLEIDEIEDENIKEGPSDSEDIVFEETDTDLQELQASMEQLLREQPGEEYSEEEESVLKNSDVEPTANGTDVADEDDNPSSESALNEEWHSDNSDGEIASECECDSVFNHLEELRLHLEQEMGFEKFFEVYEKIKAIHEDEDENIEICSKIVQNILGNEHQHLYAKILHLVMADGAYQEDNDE

[13] = biological target: T5, Serine/threonine-protein kinase Nek1 (Homo sapiens); details: at 1 µM
[14] = biological target: T6, Serine/threonine-protein kinase Nek2 (Homo sapiens) (UniProt P51955); details: at 0.1 µM
T6 sequence (whole entry): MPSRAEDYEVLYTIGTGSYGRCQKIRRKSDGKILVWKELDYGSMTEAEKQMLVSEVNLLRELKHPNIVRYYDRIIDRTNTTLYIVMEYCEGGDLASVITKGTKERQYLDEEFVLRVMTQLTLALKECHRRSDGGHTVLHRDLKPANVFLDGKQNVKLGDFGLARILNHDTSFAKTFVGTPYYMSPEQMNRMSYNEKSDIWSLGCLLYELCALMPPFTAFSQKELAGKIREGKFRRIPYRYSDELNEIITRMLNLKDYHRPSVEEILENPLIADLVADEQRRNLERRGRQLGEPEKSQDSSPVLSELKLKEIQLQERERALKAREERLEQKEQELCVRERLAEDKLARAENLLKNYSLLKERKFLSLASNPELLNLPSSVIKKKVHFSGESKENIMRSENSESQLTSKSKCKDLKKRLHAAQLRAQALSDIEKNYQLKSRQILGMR

[15] = biological target: T6, Serine/threonine-protein kinase Nek2 (Homo sapiens); details: at 1 µM
[16] = biological target: Serine/threonine-protein kinase Nek6 (Homo sapiens) (UniProt Q9HC98); details: at 0.1 µM
Serine/threonine-protein kinase Nek6 (Homo sapiens), sequence (Q9HC98 whole entry): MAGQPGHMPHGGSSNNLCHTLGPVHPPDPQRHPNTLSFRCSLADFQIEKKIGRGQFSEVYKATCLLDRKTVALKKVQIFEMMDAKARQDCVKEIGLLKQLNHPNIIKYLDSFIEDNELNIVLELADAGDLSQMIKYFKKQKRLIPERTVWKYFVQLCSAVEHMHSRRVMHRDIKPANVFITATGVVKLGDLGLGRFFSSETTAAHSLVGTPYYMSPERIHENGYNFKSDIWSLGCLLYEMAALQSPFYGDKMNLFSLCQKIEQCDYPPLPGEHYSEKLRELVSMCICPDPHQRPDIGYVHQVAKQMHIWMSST

[17] = biological target: Serine/threonine-protein kinase Nek6 (Homo sapiens) (UniProt Q9HC98); details: at 1 µM
[18] = biological target: Serine/threonine-protein kinase Nek7 (Homo sapiens) (UniProt Q8TDX7); details: at 0.1 µM
Serine/threonine-protein kinase Nek7 (Homo sapiens), sequence (Q8TDX7 whole entry, looked up): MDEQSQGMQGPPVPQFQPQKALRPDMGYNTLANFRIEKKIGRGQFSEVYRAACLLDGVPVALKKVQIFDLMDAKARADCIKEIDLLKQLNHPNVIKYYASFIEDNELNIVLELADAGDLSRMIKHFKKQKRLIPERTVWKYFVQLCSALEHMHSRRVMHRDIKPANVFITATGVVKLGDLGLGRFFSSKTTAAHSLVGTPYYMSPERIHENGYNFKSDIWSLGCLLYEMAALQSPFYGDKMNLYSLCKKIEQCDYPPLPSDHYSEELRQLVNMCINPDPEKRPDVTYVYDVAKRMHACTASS

[19] = biological target: Serine/threonine-protein kinase Nek7 (Homo sapiens) (UniProt Q8TDX7); details: at 1 µM
[20] = biological target: T7, Serine/threonine-protein kinase Nek9 (Homo sapiens) (UniProt Q8TD19); details: at 0.1 µM;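 also: reported value is the mean percent inhibition of NEK9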
T7 sequence (whole entry): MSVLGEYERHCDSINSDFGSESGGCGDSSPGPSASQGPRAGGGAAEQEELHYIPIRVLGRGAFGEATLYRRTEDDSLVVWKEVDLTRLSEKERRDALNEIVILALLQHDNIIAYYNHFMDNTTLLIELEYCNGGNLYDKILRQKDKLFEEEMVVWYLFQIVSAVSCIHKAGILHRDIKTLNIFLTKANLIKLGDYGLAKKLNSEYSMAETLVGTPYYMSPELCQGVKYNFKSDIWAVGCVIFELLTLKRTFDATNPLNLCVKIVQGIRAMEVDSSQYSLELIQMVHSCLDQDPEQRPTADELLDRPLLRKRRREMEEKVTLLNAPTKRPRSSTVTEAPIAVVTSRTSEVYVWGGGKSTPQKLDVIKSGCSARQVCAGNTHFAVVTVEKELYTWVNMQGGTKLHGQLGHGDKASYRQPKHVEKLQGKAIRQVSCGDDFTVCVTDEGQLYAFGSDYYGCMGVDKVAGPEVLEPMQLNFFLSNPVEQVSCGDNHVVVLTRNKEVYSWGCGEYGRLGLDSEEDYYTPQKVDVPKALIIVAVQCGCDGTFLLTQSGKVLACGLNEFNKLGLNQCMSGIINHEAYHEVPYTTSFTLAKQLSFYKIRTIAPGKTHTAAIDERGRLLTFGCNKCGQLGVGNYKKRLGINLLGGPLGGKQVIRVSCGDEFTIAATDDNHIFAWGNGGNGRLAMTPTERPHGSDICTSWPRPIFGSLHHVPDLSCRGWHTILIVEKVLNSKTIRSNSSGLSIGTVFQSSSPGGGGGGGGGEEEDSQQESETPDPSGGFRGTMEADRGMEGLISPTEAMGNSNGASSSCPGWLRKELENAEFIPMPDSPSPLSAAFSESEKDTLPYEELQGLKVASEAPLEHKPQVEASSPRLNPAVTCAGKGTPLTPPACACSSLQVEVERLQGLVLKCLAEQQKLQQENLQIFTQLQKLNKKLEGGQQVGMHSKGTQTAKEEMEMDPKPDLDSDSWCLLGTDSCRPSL

Sphingosine kinase 1 (Homo sapiens), sequence (Q9NYA1 whole entry): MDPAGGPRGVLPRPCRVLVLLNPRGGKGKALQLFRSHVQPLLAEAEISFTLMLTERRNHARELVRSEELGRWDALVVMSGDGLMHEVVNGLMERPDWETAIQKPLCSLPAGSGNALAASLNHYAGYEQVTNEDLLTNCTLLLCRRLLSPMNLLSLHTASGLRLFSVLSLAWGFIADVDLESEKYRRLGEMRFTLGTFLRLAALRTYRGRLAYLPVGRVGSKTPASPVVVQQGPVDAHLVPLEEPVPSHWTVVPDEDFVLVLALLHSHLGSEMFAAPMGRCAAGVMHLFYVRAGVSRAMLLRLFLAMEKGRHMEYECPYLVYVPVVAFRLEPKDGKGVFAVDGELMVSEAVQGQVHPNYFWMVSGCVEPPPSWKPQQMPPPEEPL

Row | SMILES | inhibition [1] | inhibition [2] | inhibition [3] | inhibition [4] | inhibition [5] | inhibition [6] | inhibition [7] | inhibition [8] | inhibition [9] | inhibition [10] | inhibition [11] | inhibition [12] | inhibition [13] | inhibition [14] | inhibition [15] | inhibition [16] | inhibition [17] | inhibition [18] | inhibition [19] | inhibition [20]
1 | COc1cccc(-n2ncc3c(N/N=C/c4ccc(S(C)(=O)=O)cc4)ncnc32)c1 | 10.4% | 2.7% | -2.05% | 23.1% | 39.1% | -1.85% | -0.62% | -1.48% | -0.15% | 1.8% | 8.64% | 1.92% | 5.16% | 2.11% | 1.84% | 1.65% | -0.32% | 3.45% | 2.28% | 4.38%
2 | CCCN1CCCC(c2ccc(Nc3nc(Nc4cc(F)ccc4C(N)=O)c4cc[nH]c4n3)c(OC)c2)C1 (stereo not given) | 3.56% | 1.62% | -1.24% | 33.5% | 66.2% | 6.24% | 4.21% | 8.08% | 4.25% | 4.93% | 8.28% | 3.63% | 21.6% | 6.55% | 11.1% | 1.92% | 3.03% | 6.42% | 7.03% | 9.57%

Source: ChEMBL document CHEMBL1961873, “Compounds: GSK PKIS; Assays: Nanosyn kinase panel” (2012)
